# KDM5B inh: blocks human KDM5B histone demethylase activity | Q9UGL1 | KDM5B demethylase, FDH-coupled NADH fluorescence (FDH is formaldehyde dehydrogenase) | Potency, µM (top dose mostly 57.7 µM), hits mostly inhibitors | 220,000 tested, 2.6% active | AID 1347165; active = well fitted inhibition curve with a large enough effect; also: nearly all actives have a fitted effect of over 70% in size
#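 Inhibition is measured as reduced NADH fluorescence generation from FDH coupling to formaldehyde release. Truncated KDM5BΔAP at 200 nM final acts on H3K4me3 peptide (12.5 µM in substrate mix) in pH 7.5 HEPES buffer with Tween-20, 30 min, room temperature.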
# Numbers stand for hits; . = inactive. This excerpt belongs to a sample that is enriched for hits.
SMILES,KDM5B inh
COc1ccc(C(=O)N2CCN(c3nc4ncccc4o3)CC2)cc1C#N,.
Cc1nc(C#N)c(N2CCN(C(=O)CN(C)C(C)C(C)C)CC2)o1 (stereo unspecified),.
CCNC(=O)CCc1c(C)nn(-c2cccc(C)c2)c1Oc1ccc(F)cc1F,.
COc1ccc(C=O)cc1I,.
Cc1cccc(Oc2nc(-c3ccncc3)nc3ccccc23)c1C,.
Cc1ccc(NC(=O)C(Sc2nnc(-c3ccco3)n2N)c2ccccc2)cc1 (stereo unspecified),.
O=C(NCCC(=O)N1CCCC1)c1ccccc1Cl,.
CCOc1ccc(C(=O)Nc2cccc(-c3nc4cccnc4s3)c2)cc1,.
COc1cc(NC(=O)CCC2CCN(C(=O)c3ccccc3)CC2)cc(OC)c1,.
CN1C(=O)c2cccn2CC1CNC(=O)C1(S(=O)(=O)c2ccc(Cl)cc2)CC1 (stereo unspecified),.
COc1ccc(N2C(=O)CSC23CCN(C(=O)Nc2ccc(C)cc2)CC3)cc1,.
CS(=O)(=O)N1CCC(NS(=O)(=O)c2cccc(Cl)c2)CC1,.
Cc1ccccc1CC(=O)N1CCN(c2cc(-c3ccc(Cl)cc3)[nH]n2)CC1,.
COc1ccc(NC(=O)Cn2c(-c3ccc(Cl)cc3)nc(C)c(CCO)c2=O)cc1OC,.
Cc1ccc(-c2ncc3c(n2)OCCN(c2ccccc2)C3=O)cc1F,.
COc1ccc(C(=O)NCc2nnc3ccc(-c4ccc(Cl)cc4)nn23)c(OC)c1,.
c1cncc(CN2CCCCC2c2nc(CCOCC3CCOCC3)no2)c1 (stereo unspecified),.
CCN(CC)Cc1cnc2c(C(=O)N3CCCC(COC)C3)cnn2c1 (stereo unspecified),.
CCCCN(C)C(=O)c1c(C)oc2ccn(Cc3ccc(F)cc3)c(=O)c12,.
Cc1ccc(-c2nc(CN3CCCC3c3nnc4ccccn34)co2)c(C)c1 (stereo unspecified),.
COc1ccc(CCNC(=O)c2nnn3cc(C)[nH]c(=O)c23)cc1OC,.
COCCN1CCOc2nc(-c3cc(F)cc(OC)c3)ncc2C1=O,32µM
Cc1ccc(CN(C)C(=O)CS(=O)(=O)Cc2nc(-c3ccccc3)oc2C)cc1,.
CCN(Cc1ccccc1)C(=O)CCC1CCN(S(=O)(=O)c2ccccc2)CC1,25µM
O=C(O)Cn1ccc2cc(OCC3CCN(C(=O)OC4CCCC4)CC3)cnc21,35.5µM
SMILES,KDM5B inh
CCCc1ncncc1C(=O)N1CCCC2(CC1)CNC(=O)O2 (stereo unspecified),.
Cc1nnc2sc(-c3ccc(CNC(=O)c4ccccc4Cl)cc3)nn12,.
CCOc1ccc(-c2cc3c(=O)n(CCNC(=O)c4ccc(OC)c(F)c4)ccn3n2)cc1,.
CC(C)Nc1ncc(C(=O)NC2CC(=O)N(Cc3cccc(F)c3)C2)cn1 (stereo unspecified),22µM
COC[C@@H]1CCCN1Cc1cn(-c2ccccc2C)nc1-c1ccc(OC)c(F)c1,.
CC(NC(=O)C1CCCC1)c1ccc(Cl)cc1Cl (stereo unspecified),.
O=C1Nc2ccc(-c3ccc(Cl)cc3)cc2C(=O)N2CC[C@H](NS(=O)(=O)c3cccs3)C[C@@H]12,.
COC(=O)CNC(=O)c1nc(-c2c(C)cccc2C)c2ccccn12,28µM
CCCOc1cc(C)c(Cl)cc1S(=O)(=O)Nc1cccnc1,.
O=C(c1cccc(Cl)c1)N1CCCN(c2nc3ncccc3o2)CC1,.
COc1ccc(Nc2ccc3c(n2)CN(Cc2nc4ccccc4s2)C(=O)CO3)cn1,.
CC(C)(C)c1ccc(COC(=O)c2ccc(S(C)(=O)=O)cc2)cc1,.
COc1ccccc1N1CCN(C(=O)C2CCCN(S(C)(=O)=O)CCC(=O)NCC2)CC1 (stereo unspecified),.
COc1ccc(OC)c(NC(=O)C2CC(=O)N(c3n[nH]c4cccc(F)c34)C2)c1 (stereo unspecified),31.6µM
CC(C)(C)C(=O)/C(C#N)=C\c1cccc(F)c1,.
N#Cc1cccc(-c2cn3c(n2)N(C(=O)c2ccsc2)CCC3)c1,17.8µM
COc1ccc(-c2cc(N3CCCC(NC(=O)c4cccc(F)c4)C3)n[nH]2)cc1 (stereo unspecified),.
CN1CCCC(CN(C)C(=O)c2cc(-c3cnn(CCO)c3)nc3ccccc23)C1 (stereo unspecified),32µM
COc1ccc(OCC2(C)COc3ccc(C(=O)NCCN4CCOCC4)cc3N2)cc1 (stereo unspecified),35µM
Cn1cc2c3c(cccc31)CN(C(=O)c1ccccc1F)CC2,.
COCC(=O)N1CCCN(c2nc3ncccc3o2)CC1,28µM
CCOc1ccc(NC(=O)c2ccc3ccccc3n2)cc1OCC,.
CCCCn1c(=O)[nH]c(=O)c2c1nc(CSc1nnnn1C1CCCC1)n2CC,.
CCOCCCNC(=O)CSCc1nc(-c2cccc(OC)c2)oc1C,.
Cc1c(-c2cc(C(=O)N3CCC(=O)N(CC4CC4)C(C(C)C)C3)no2)cnn1C (stereo unspecified),.
SMILES,KDM5B inh
CCOC(=O)CCCOc1cccn2c(=O)c(-c3cc(C)n(-c4ccccc4C)n3)c(C)nc12,31.6µM
CCN(C(=O)c1nn(Cc2ccccc2)c(=O)c2ccccc12)C(C)C,.
N#Cc1nc(C2CC2)oc1N1CCN(C(=O)c2ccccc2)CC1,.
Cc1cccc(C)c1NC(=O)CCC1CCCC1,.
COc1ccc(-c2cc(N3CCC(NC(=O)c4cc(C)ccc4C)CC3)n[nH]2)cc1,.
O=C(c1ccc2[nH]ccc2c1)N1CCC2(CC1)N=C(c1ccc(Br)cc1)NO2,.
CC1CCN(c2nc3c(c(=O)[nH]c(=O)n3C)n2CCSc2nc3ccccc3[nH]2)CC1,.
CN(CC(=O)Nc1ccc(Cl)c(Cl)c1)C(=O)c1ccc2ccccc2c1,.
COCC(=O)Nc1ccc(-c2noc([C@@H]3CCCN3Cc3ccc(OC(F)(F)F)cc3)n2)cn1,.
Cc1ccc(NC(=O)c2sc3nc4c(cc3c2N)CN(C(C)C)CC4)cc1,.
O=C1C[C@@H]2CCN(C(=O)COc3ccccc3)C[C@@H]2CCN1Cc1ccc2c(c1)OCO2,.
Cc1c(-c2ccccc2)[nH]c2c(CNC(=O)C3=NN(C)C(=O)CC3)cc(Cl)cc12,.
CN(C)[C@H]1CCCCN(C(=O)c2cnc3ccccn3c2=O)C1,31.6µM
